PubChem BioAssay AID1159580 (chemical genetic matrix, 2015)
Several values for one entry are separate records, joined by “and”; a condition that tells them apart may be missing. Identical values can stand only once. Among all 5,500 compounds or so, about 2,000 (36%) were called active. Another 18% or so got no clear call; they are omitted. No stated cut-off is given here; in the data, active means normalized growth mostly below about 0.91 (no sharp cut-off); inconclusive means no clear call, values can overlap the other calls; inactive means mostly above about 0.92. The list shows a part of the results.

Experiment: chemical genetic growth profiling, strain panel (AID 1159580);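 further: tested at 20 µM; growth read once vehicle control cultures reached saturation at 30 °C; 1 = growth at the plate median or of vehicle wells; lower values mean less growth of the strain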
Conditions: S. cerevisiae deletion strains, growth OD

Measured: normalized growth

O=C(/C=C/c1ccc(O)cc1)c1ccc(O)cc1O
inactive: locus YAL013W, strain DEP1, hits give low values 0.996 and 0.982 | locus YAL021C, strain ccr4, hits give low values 0.981 | locus YAL026C, strain drs2, hits give low values 1.02 | locus YAL030W, strain snc1, hits give low values 1.01 | locus YAL040C, strain CLN3, hits give low values 0.986 | locus YBL061C, strain skt5, hits give low values 1 | locus YBR009C, strain hhf1, hits give low values 0.999 | locus YBR021W, strain FUR4, hits give low values 1.04 | locus YBR023C, strain chs3, hits give low values 0.997 | locus YBR171W, strain sec66, hits give low values 1.01 | locus YBR229C, strain ROT2, hits give low values 0.987 | locus YBR231C, strain swc5, hits give low values 0.979 | locus YBR279W, strain paf1, hits give low values 0.99 | locus YCL011C, strain gbp2, hits give low values 0.995 | locus YCL016C, strain dcc1, hits give low values 0.991 | locus YCL029C, strain bik1, hits give low values 0.945 | locus YCL061C, strain MRC1 (second series), hits give low values 1.01 | locus YCL069W, strain vba3, hits give low values 1.01 | locus YCR088W, strain abp1, hits give low values 1.01 | locus YDL005C, strain med2, hits give low values 1.02 | locus YDL035C, strain GPR1, hits give low values 0.98 | locus YDL040C, strain nat1, hits give low values 1 | locus YDL074C, strain BRE1, hits give low values 0.912 | locus YDL101C, strain DUN1, hits give low values 1 | locus YDL185W, strain tfp1, hits give low values 0.919 | locus YDL192W, strain arf1, hits give low values 0.948 | locus YDR001C, strain nth1, hits give low values 1 | locus YDR069C, strain doa4, hits give low values 1 | locus YDR101C, strain arx1, hits give low values 0.96 | locus YDR137W, strain rgp1, hits give low values 1.08 | locus YDR150W, strain NUM1, hits give low values 0.991 and 1.01 | locus YDR159W, strain sac3, hits give low values 0.99 | locus YDR162C, strain NBP2, hits give low values 1.02 | locus YDR195W, strain ref2 1.04 | locus YDR297W, strain sur2, hits give low values 1 | locus YDR318W, strain mcm21, hits give low values 0.966 | locus YDR334W, strain swr1, hits give low values 1 | locus YDR335W, strain msn5, hits give low values 1.02 | locus YDR363W, strain ESC2, hits give low values 1.01 | locus YDR388W, hits give low values 0.96 | locus YDR392W, strain spt3, hits give low values 0.892 | locus YDR502C, strain sam2, hits give low values 0.963 | locus YEL003W, strain gim4, hits give low values 1.01 | locus YEL037C, strain rad23, hits give low values 1.01 | locus YEL061C, strain CIN8 (second series), hits give low values 1.01 | locus YEL061C, strain CIN8, hits give low values 0.992 | locus YER002W, strain NOP16, hits give low values 0.985 | locus YER015W, strain faa2, hits give low values 1 | locus YER016W, strain bim1, hits give low values 1.01 | locus YER110C, hits give low values 0.955 | locus YER111C, strain swi4, hits give low values 1.02 | locus YER155C, strain BEM2 (second series), hits give low values 0.97 | locus YER155C, strain BEM2, hits give low values 0.972 | locus YER167W, strain BCK2, hits give low values 0.971 | locus YFR010W, strain ubp6, hits give low values 1.02 | locus YGL078C, strain dbp3, hits give low values 1.01 | locus YGL086W, strain mad1, hits give low values 0.958 | locus YGL167C, strain pmr1, hits give low values 1.02 | locus YGL173C, strain kem1, hits give low values 1.02 | locus YGL227W, strain vid30, hits give low values 1.01 | locus YGL240W, strain doc1, hits give low values 0.994 | locus YGL248W, strain PDE1, hits give low values 1.01 | locus YGL253W, strain hxk2, hits give low values 0.987 | locus YGR078C, strain PAC10, hits give low values 0.997 and 0.992 | locus YGR135W, strain pre9, hits give low values 0.941 | locus YGR252W, strain gcn5, hits give low values 0.935 | locus YHR013C, strain ard1, hits give low values 1.03 | locus YHR027C, strain rpn1, hits give low values 1.01 | locus YHR030C, strain SLT2, hits give low values 0.98 and 0.955 | locus YHR079C, strain IRE1 (second series), hits give low values 0.959 | locus YHR079C, strain IRE1, hits give low values 0.895 | locus YHR094C, strain hxt1, hits give low values 0.965 | locus YHR129C, strain ARP1, hits give low values 0.978 | locus YHR142W, strain chs7, hits give low values 0.985 | locus YHR200W, strain rpn10, hits give low values 0.944 | locus YIL066C, strain RNR3, hits give low values 0.975 | locus YIL073C, strain SPO22, hits give low values 0.96 | locus YIL125W, strain kgd1, hits give low values 0.963 | locus YIR030C, strain dcg1, hits give low values 0.973 | locus YJL092W, strain hpr5, hits give low values 1.01 | locus YJL095W, strain BCK1 (second series), hits give low values 1.01 | locus YJL095W, strain BCK1, hits give low values 1.01 and 0.977 | locus YJL115W, strain asf1, hits give low values 1.02 | locus YJL129C, strain trk1, hits give low values 0.983 | locus YJL134W, strain LCB3, hits give low values 0.97 | locus YJL154C, strain vps35, hits give low values 1.02 | locus YJL164C, strain tpk1, hits give low values 0.986 | locus YJL166W, strain qcr8, hits give low values 1.01 | locus YJL168C, strain set2, hits give low values 0.963 | locus YJL187C, strain SWE1 (second series), hits give low values 0.994 | locus YJR043C, strain POL32, hits give low values 0.961 | locus YJR066W, strain TOR1, hits give low values 0.904
